Experimental findings from ChEMBL document CHEMBL2218924, “A broad activity screen in support of a chemogenomic map for kinase signalling research and drug discovery” (Biochem J, 2013) are described below.

Each structure is given as a SMILES string.

The target in assay [1] is T1, Serine/threonine-protein kinase TBK1 (Homo sapiens) (UniProt Q9UHD2).
T1 sequence (whole entry): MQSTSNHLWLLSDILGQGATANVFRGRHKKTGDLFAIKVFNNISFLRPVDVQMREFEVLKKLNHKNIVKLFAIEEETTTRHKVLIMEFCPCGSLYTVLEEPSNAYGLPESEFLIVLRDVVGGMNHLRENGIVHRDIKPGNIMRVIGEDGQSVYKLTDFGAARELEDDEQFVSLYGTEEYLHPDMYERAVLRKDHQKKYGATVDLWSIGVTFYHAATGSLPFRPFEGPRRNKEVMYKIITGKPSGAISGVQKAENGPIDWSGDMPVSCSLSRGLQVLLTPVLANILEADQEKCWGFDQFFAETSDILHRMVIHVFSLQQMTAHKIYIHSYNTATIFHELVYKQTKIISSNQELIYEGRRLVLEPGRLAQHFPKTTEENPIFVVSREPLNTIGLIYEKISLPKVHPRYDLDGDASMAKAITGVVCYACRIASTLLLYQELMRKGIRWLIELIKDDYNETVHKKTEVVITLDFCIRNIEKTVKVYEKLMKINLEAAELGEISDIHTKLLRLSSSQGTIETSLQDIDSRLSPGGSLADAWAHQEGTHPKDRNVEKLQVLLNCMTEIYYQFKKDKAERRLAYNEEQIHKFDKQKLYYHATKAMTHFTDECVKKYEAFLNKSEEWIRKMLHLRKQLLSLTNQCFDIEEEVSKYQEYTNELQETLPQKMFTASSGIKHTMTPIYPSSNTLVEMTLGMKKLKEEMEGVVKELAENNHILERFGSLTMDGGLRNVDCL
The following applies: at 10 µM.

For assay [2], the target named is T2, TGF-beta receptor type-1 (Homo sapiens) (UniProt P36897).
T2 sequence (whole entry): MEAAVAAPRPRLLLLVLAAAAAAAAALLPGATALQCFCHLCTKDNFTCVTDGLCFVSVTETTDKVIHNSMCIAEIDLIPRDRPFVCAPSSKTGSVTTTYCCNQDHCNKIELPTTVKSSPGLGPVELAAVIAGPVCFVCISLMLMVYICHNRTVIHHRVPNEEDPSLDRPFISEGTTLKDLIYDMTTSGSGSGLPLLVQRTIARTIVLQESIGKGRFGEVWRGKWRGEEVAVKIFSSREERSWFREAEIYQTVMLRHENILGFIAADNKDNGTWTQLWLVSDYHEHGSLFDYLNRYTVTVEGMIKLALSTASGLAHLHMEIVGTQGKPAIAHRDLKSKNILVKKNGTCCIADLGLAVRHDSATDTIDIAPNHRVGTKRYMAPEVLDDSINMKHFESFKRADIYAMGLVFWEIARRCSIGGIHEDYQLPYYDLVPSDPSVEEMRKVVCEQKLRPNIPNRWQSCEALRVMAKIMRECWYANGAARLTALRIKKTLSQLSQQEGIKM
The following applies: at 1 µM.

Assay [3] concerns the target T2, TGF-beta receptor type-1 (Homo sapiens). The following applies: at 10 µM.
Assay [4] has as its target Insulin-like growth factor 1 receptor (Homo sapiens) (UniProt P08069). The following applies: at 1 µM.
The target is the same in assay [5]. The note with it: at 10 µM.
For assay [6], the target named is T3, Inhibitor of nuclear factor kappa-B kinase subunit alpha (Homo sapiens) (UniProt O15111).
T3 sequence (whole entry): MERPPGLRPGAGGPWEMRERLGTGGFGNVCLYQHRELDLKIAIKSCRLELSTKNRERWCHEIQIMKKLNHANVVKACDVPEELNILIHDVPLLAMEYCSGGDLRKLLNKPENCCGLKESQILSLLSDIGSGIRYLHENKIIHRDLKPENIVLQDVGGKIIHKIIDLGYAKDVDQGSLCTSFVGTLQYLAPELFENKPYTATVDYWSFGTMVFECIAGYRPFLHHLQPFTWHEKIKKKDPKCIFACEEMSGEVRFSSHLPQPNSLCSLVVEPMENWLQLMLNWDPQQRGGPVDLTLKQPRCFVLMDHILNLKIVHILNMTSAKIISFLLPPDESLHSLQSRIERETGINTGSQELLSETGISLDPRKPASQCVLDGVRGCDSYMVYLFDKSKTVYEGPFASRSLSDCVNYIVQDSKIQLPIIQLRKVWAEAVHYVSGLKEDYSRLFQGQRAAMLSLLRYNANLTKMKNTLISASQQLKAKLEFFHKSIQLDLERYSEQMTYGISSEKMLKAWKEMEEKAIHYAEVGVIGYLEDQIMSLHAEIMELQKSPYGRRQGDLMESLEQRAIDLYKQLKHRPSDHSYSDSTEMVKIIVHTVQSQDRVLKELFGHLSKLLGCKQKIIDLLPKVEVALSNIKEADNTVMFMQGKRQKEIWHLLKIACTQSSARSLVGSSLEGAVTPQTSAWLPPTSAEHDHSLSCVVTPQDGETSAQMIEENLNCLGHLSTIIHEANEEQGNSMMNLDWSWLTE
The following applies: at 1 µM.

The target in assay [7] is T3, Inhibitor of nuclear factor kappa-B kinase subunit alpha (Homo sapiens). The note with it: at 10 µM.
Assay [8] addresses T4, Inhibitor of nuclear factor kappa-B kinase subunit beta (Homo sapiens) (UniProt O14920).
T4 sequence (whole entry): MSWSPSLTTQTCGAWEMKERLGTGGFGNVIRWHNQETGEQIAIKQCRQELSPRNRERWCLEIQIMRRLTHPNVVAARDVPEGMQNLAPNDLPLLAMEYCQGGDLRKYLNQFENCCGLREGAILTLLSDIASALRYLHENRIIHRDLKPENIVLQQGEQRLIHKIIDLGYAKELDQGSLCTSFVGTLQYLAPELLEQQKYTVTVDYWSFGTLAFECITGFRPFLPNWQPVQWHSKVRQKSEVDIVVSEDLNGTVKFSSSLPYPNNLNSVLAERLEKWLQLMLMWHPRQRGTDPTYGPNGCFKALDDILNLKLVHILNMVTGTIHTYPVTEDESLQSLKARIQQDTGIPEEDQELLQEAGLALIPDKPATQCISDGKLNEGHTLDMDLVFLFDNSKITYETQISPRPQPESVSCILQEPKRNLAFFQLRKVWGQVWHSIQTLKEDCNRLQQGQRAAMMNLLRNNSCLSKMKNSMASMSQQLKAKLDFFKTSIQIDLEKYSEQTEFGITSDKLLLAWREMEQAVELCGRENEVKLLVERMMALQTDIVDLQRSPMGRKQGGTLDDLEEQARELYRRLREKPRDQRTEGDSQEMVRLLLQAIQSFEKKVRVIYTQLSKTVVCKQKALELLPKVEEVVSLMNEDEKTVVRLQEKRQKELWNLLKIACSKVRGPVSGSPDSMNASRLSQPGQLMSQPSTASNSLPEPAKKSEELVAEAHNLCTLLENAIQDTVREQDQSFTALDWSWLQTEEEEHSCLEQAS
The following applies: at 1 µM.

In assay [9] the target is T4, Inhibitor of nuclear factor kappa-B kinase subunit beta (Homo sapiens). The note with it: at 10 µM.
Assay [10] addresses Insulin receptor (Homo sapiens) (UniProt P06213). The note with it: at 1 µM.

Chain of Insulin-like growth factor 1 receptor (Homo sapiens) (P08069 31-736 limits assumed): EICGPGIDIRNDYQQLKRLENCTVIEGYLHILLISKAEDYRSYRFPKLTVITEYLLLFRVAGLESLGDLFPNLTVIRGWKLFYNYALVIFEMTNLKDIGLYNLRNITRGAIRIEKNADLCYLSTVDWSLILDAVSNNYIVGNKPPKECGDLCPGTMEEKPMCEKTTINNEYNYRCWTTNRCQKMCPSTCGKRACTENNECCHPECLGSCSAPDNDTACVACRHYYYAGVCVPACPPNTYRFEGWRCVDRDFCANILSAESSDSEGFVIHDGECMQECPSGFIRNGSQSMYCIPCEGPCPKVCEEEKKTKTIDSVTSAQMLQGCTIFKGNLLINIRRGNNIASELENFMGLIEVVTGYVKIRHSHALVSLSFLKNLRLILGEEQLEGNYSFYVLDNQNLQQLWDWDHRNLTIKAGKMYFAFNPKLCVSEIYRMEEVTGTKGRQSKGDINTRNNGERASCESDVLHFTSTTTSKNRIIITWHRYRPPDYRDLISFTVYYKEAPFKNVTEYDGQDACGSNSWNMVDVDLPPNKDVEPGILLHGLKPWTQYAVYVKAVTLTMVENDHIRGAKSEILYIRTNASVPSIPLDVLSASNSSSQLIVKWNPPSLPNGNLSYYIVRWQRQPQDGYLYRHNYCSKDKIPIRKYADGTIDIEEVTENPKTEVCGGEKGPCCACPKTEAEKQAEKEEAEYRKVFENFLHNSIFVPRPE
Chain of Insulin-like growth factor 1 receptor (Homo sapiens) (P08069 741-1367 limits assumed): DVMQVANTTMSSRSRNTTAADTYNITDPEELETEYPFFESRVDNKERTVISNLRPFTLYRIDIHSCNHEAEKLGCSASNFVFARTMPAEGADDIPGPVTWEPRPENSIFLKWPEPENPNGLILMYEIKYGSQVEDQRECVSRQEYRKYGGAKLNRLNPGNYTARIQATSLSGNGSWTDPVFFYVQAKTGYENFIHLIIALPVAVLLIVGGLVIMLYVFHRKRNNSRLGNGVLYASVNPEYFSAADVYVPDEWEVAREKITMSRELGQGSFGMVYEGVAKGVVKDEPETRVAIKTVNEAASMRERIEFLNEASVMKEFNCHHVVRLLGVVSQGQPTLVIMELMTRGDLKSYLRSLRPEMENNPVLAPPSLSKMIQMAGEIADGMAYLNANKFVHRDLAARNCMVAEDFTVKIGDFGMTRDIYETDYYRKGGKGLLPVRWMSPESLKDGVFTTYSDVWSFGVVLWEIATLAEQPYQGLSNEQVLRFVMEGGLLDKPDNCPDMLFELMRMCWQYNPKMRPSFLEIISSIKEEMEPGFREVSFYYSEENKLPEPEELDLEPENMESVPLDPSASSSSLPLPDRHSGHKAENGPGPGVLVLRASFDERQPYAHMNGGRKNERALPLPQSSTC
Chain of Insulin receptor (Homo sapiens) (P06213 28-758 limits assumed): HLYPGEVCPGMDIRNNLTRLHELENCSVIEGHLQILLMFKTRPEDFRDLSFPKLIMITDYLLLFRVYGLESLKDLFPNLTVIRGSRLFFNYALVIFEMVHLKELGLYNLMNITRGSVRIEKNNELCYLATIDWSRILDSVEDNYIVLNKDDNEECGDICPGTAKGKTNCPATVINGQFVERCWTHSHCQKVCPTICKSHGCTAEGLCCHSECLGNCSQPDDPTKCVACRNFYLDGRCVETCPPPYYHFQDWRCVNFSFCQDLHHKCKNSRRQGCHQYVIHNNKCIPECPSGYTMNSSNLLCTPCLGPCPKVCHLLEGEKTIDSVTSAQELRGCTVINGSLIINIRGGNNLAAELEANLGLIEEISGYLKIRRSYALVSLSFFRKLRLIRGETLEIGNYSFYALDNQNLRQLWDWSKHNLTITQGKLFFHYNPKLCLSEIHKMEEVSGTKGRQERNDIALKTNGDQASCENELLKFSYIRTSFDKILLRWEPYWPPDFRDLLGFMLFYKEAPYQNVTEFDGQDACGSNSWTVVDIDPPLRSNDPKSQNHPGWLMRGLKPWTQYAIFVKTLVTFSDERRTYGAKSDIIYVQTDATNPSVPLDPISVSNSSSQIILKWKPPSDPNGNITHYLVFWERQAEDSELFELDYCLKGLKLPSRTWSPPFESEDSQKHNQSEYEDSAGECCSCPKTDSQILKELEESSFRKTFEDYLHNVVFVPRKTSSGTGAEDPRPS
Chain of Insulin receptor (Homo sapiens) (P06213 763-1382 limits assumed): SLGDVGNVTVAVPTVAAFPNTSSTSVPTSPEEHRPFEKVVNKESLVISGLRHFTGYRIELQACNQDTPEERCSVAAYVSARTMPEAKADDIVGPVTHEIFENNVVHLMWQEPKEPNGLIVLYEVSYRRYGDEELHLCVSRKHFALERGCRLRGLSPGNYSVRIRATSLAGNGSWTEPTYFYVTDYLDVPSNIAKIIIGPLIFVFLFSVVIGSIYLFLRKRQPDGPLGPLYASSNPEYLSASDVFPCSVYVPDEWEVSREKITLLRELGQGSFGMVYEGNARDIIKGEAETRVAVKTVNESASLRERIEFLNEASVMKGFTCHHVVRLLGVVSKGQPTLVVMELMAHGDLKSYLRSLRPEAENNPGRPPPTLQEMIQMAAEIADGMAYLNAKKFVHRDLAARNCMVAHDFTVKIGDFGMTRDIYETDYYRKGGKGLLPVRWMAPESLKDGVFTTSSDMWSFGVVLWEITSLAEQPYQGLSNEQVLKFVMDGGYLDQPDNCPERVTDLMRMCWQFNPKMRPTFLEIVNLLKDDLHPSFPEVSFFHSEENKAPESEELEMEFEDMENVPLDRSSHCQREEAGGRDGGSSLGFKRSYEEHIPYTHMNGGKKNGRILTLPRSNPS

One may read the residual activity as the signal under treatment as a percentage of the control signal. For the compound `CC#CC(=O)Nc1cc2c(Nc3ccc(F)c(Cl)c3)ncnc2cn1`, the residual activity is 72% in assay [1]; 74% in [2]; 89% in assay [3]; 98% in [4]; 93% in assay [5]; 97% in [6]. Also, the residual activity in [7] was 95%; in [8], 96%; in assay [9], 96%; in assay [10], 101%.
